Measurements from paper PMC4336329 (PLoS ONE, 2015).
Out of some 310,000 compounds screened, about 14,000 (4.5%) showed an effect of 50% or more. Effects have a minus sign here. What follows is part of a selection rich in strong results, with near analogues and random picks from the rest.

The molecules below were run against human ether-à-go-go-related gene (hERG) potassium channel (human, UniProt Q12809) (assay: primary screen, population patch clamp on CHO cells stably expressing hERG; higher = less effect of the substance).
Sequence of human ether-à-go-go-related gene (hERG) potassium channel (Q12809 whole entry, looked up): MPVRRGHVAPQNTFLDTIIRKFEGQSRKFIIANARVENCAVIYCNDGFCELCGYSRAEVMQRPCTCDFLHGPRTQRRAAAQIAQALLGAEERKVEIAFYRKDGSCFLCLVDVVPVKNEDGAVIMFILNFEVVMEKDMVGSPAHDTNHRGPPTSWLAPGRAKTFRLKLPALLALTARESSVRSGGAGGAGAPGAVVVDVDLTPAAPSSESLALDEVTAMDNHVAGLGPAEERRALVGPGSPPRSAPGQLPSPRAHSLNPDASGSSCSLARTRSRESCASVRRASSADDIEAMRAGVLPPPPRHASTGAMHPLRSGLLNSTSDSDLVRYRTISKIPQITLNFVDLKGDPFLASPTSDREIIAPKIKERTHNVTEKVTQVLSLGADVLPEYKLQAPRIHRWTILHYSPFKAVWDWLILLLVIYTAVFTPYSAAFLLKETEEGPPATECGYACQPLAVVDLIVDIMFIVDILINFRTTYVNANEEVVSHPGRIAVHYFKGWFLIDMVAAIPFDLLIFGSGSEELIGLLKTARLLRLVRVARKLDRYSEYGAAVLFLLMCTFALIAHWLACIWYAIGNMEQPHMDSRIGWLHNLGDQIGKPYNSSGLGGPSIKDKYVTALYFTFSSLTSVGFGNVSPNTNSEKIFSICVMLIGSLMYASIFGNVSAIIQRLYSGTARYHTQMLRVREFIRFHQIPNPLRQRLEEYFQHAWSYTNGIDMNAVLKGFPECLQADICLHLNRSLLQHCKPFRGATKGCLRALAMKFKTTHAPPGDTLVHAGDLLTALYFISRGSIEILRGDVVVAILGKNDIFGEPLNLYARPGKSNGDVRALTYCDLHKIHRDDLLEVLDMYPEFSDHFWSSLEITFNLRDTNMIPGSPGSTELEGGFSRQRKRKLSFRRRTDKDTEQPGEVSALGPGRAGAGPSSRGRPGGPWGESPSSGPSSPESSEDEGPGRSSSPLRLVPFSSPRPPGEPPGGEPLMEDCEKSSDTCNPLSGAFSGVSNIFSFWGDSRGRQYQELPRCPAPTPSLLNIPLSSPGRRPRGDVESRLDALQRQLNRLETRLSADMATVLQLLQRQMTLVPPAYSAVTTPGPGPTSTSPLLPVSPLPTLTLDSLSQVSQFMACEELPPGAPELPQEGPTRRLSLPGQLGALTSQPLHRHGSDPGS
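Note: peak tail current of the secondary pulse compared with the same well before compound.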

Row | Structure (SMILES) | hERG current change (%, negative = inhibition) at 10uM [%]
1 | COc1ccc(Cl)cc1NC(=S)NCCc1ccc(S(N)(=O)=O)cc1 | 5.52
2 | O=C(C[n+]1ccccc1)c1ccc(-c2ccccc2)cc1.[Br-] | -21.4
3 | O=[N+]([O-])c1cccc(/C=N/n2c(C3CCCCC3)n[nH]c2=S)c1 | 11.9
4 | COc1cc(Br)c(C2C(C#N)=C(N)Oc3n[nH]c(-c4cccnc4)c32)cc1OC (stereo not drawn) | 6.8
5 | Cc1cc(Cl)ccc1C(=O)C1CCCN(C(=O)c2cc(C(C)C)no2)C1 (stereo not drawn) | -22.7
6 | CCOC(=O)c1cccc(-[n+]2c(-c3ccccc3)cc(-c3ccccc3)cc2-c2ccccc2)c1.[O-][Cl+3]([O-])([O-])[O-] | -73.5
7 | Cc1ccc(S(=O)(=O)NCCC(=O)N2CCN(S(=O)(=O)c3ccccc3)CC2)cc1C | -16.6
8 | Clc1ccc(SCCCCN2CCOCC2)cc1.O=C(O)C(=O)O | -22.5
9 | CCC(C)(CC(=O)N(C)CCC#N)c1ccccc1 (stereo not drawn) | -0.111
10 | Cc1ccc(C(=O)Nc2cccc(C(F)(F)F)c2)cc1NC(=O)c1nccn1C | 1.96
11 | CCOc1cc(/C=N\Nc2ncc(F)c(N3CCOCC3)n2)ccc1Oc1nc(Cl)ncc1F | -51.8
12 | Cc1cc(C)cc(NC(=S)NC2CC3CCCC(C2)N3C2CC2)c1 (stereo not drawn) | -67.3
13 | O=C(Oc1ccc2ccc(=O)oc2c1)c1ccco1 | -73.1
14 | COc1ccc(C)cc1NC(=O)C(Sc1nnc(Nc2cc(C)ccc2OC)s1)c1ccccc1 (stereo not drawn) | 0.631
15 | C=CCc1ccccc1OCC(O)CN1CCN(CCN2C(=O)c3cccc4cccc(c34)C2=O)CC1.Cl (stereo not drawn) | -57.8
16 | COc1ccc(C(=O)Nc2ccc([N+](=O)[O-])cn2)cc1OC | -22.6
17 | Cc1ccc(NC(=O)CCc2nnc3ccc(NCc4ccco4)nn23)cc1 | -2.39
18 | COc1ccc(COCC(O)CN2CCC(C(N)=O)CC2)cc1OC (stereo not drawn) | -7.47
19 | CCC(C)NC(=O)CSc1nc2ccc(N3CCOCC3)cc2c(=O)n1CCc1ccccc1 (stereo not drawn) | 3.14
20 | Cc1nn2cc(-c3ccc(Cl)cc3)cnc2c1Br | 10.3
21 | COc1ccc(NC(=S)N(CCN2CCCCC2)Cc2ccco2)cc1 | -57.5
22 | CCC(=O)Nc1sc2c(c1C(=O)OC)CCN(Cc1ccccc1)C2.Cl | -62.9
23 | Cc1cc(N2CCOCC2)nc2ccc(NC(=S)N3CCN(Cc4ccccc4)CC3)cc12 | -33.6

Row | Structure (SMILES) | hERG current change (%, negative = inhibition) at 10uM [%]
24 | COc1ccccc1C1c2ccc3ccccc3c2Oc2ncn(CCN(C)C)c(=N)c21 (stereo not drawn) | -61.8
25 | O=[N+]([O-])c1ccc(Sc2n[nH]c(-c3ccco3)n2)nc1 | -0.59
26 | CCOc1ccc(NC(=O)c2ccc(CN3CCc4ccccc4C3)cc2)cc1 | 0.805
27 | CC1=CN2CC(O)CN=C2C=C1.Cl (stereo not drawn) | -1.57
28 | COc1ccc(N(CC(=O)NCc2ccncc2)S(=O)(=O)c2ccc(C)c([N+](=O)[O-])c2)cc1 | -50.9
29 | Cc1[nH]c2ccccc2c1C(=O)CSc1nc2ccccc2c(=O)n1CCCN1CCOCC1 | -5.57
30 | COc1cccc(C2CNC3(CCCC(C)C3)c3[nH]c4ccccc4c32)c1OC.Cl (stereo not drawn) | -23.6
31 | CSc1nc(=S)n(-c2ccccc2)c(C)c1C(C)=O | 11.9
32 | COc1cc(OC)cc(-c2oc(=O)c3cc(OC)c(OC)cc3c2/C=C/c2ccc(F)cc2)c1 | 4.91
33 | CCCCCCn1c(=O)c(F)cn(Cc2ccc(OC)c([N+](=O)[O-])c2)c1=O | -40.3
34 | CCCCNC(=O)NC1CCCC1 | 4.48
35 | CCOC(=O)N1N=C(c2ccccc2)CC1(O)C(C)(F)F (stereo not drawn) | 12.1
36 | O=C(c1ccc(Cl)cc1)N1CCN(S(=O)(=O)/C=C/c2ccccc2)CC1 | -54.8
37 | O=c1c(C=NCc2cccs2)c(O)n(C2CCCCC2)c(=O)n1C1CCCCC1 | 8.72
38 | Cc1ccc(-c2c(C(=O)NCc3ccccc3)oc(=O)c3ccccc23)cc1 | 1.98
39 | O=C(Nc1nccs1)C1CCCN1/C=C/C(=O)C(F)(F)F (stereo not drawn) | 13.9
40 | Cc1nnc2ccc(-c3ccc(NC(=O)c4ccc(Cl)nc4)cc3)nn12 | -15
41 | Cc1nc(N2CCN(c3ccccn3)CC2)c2c(C)c(C(=O)Nc3c(F)cc(F)cc3Br)sc2n1 | -14.4
42 | CSc1nnc2ccc(-c3cccs3)nn12 | -8.27
43 | Cc1ccc(-n2nc(C(=O)NN)c(C)c(C#N)c2=O)cc1Cl | 14.5
44 | CCOC(=O)CN1C(=O)C(C)(C)Oc2ccc(C(=O)Nc3ccccc3OC)cc21 | -6.76
45 | Cc1ccc(SC[C@H](Cc2ccccc2)N2CC[C@@H](C)CCC2=O)cc1 | -28.7
